Measured values from PubChem BioAssay AID623908 (Johns Hopkins Ion Channel Center, 2012).
In all, about 2,500 compounds went through this assay and about 1,500 (60%) were called active.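 Rule for the calls: active = duplicate-averaged ratio beyond 3 SD from buffer wells, up or down, though filed actives are nearly all decreases; inactive = the rest.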 The set was probably picked from earlier hits. Not all results are given here.

Assay: membrane potential response in parental HEK293 cells, counter-screen for CHT activator project, cell-based, membrane potential dye (AID 623908)
Conditions: parental HEK293, membrane potential dye fluorescence (FDSS); at 10 µM; measured after EC20 choline addition

Q: Which ratio readout change does the source give for `Cc1nnc(C)c2c(C)n(N)c(C)c12` here?
A: Its ratio readout change is -51.8 (active).

Q: With `O=C(NCCC1=CCCCC1)C1CCN(Cc2cnn(-c3ccccc3)c2-n2cccc2)CC1` as the compound, how does the ratio readout change read?
A: Its ratio readout change is “inactive”.

Q: For `CCN(CC)CCC(c1cc(OC)c(OC)c(OC)c1)c1c(OC)cc(OC)c2c(-c3ccccc3)cc(=O)oc12` (stereo unspecified), which ratio readout change is on record?
A: Its ratio readout change is -25.5 (active).

Q: For `COc1ccc(Nc2nnc(C)c3ccccc23)cc1`, which ratio readout change is on record?
A: Its ratio readout change is -50.6 (active).

Q: With `CCN1C(=NCCc2cccnc2)N[C@@H](c2ccccc2)[C@H](C(=O)OC)[C@H]1C` as the compound, how does the ratio readout change read?
A: The ratio readout change was “inactive”.

Q: With `O=C(COC(=O)C1CCN(S(=O)(=O)c2ccc3c(c2)OCCO3)CC1)Nc1ccccc1OC(F)F` as the compound, how does the ratio readout change read?
A: The ratio readout change was “inactive”.

Q: For `N#Cc1ccc(/C=C2\CCn3c2nc2cc(C(=O)O)ccc2c3=O)cc1`, which ratio readout change is on record?
A: The ratio readout change was -55.3 (active).

Q: Which ratio readout change does the source give for `N=c1c2c3c(sc2ncn1N)CCCCC3` here?
A: The ratio readout change was -39.8 (active).

Q: Which ratio readout change does the source give for `Cn1c(=O)n(C)c2cc(C(=O)Nc3ccc4c(c3)OCO4)ccc21` here?
A: The ratio readout change was -33.9 (active).

Q: Which ratio readout change does the source give for `Nc1ccccc1SCc1cc([N+](=O)[O-])cc2c1OCOC2` here?
A: The ratio readout change was “inactive”.

Q: Which ratio readout change does the source give for `CC1(C)Cc2c(sc3nc4n(c(=N)c23)CCCCC4)CO1` here?
A: The ratio readout change was -42.5 (active).

Q: For `COc1cc2nc(N3CCN(C(=O)[C@@H]4CCCO4)CC3)nc(N)c2cc1OC`, which ratio readout change is on record?
A: The ratio readout change was -39.5 (active).

Q: With `CCN1CCCC1CNC(=O)c1cc2c(=O)n(C)c3ccccc3c2n1C` (stereo unspecified) as the compound, how does the ratio readout change read?
A: The ratio readout change was -28 (active).

Q: For `COc1ccc(Nc2cc(C)nc(-n3nc(C)cc3C)n2)cc1`, which ratio readout change is on record?
A: Its ratio readout change is “inactive”.

Q: Which ratio readout change does the source give for `O=[N+]([O-])c1ccc(N2CCNCC2)cc1NCc1cccnc1` here?
A: The ratio readout change was -59.8 (active).

Q: Which ratio readout change does the source give for `Clc1ccc(C[n+]2cc(-c3ccc(Cl)cc3)n3c2CCC3)cc1` here?
A: The ratio readout change was -46 (active).

Q: With `Cn1c(=NC(=O)c2cnccn2)sc2ccccc21` as the compound, how does the ratio readout change read?
A: Its ratio readout change is -49.1 (active).

Q: Which ratio readout change does the source give for `Cc1ccc(C(=O)c2ccc(N3CCN(C)CC3)c([N+](=O)[O-])c2)cc1` here?
A: The ratio readout change was “inactive”.

Q: Which ratio readout change does the source give for `COc1ccc2c(c1)cc1n2CCN=C1NN` here?
A: Its ratio readout change is -53.2 (active).

Q: Which ratio readout change does the source give for `CN1CCN(c2nc(Nc3ccc(O)cc3)nc3ccccc23)CC1` here?
A: Its ratio readout change is -71.3 (active).

Q: Which ratio readout change does the source give for `COc1ccccc1NC(=O)CSc1nnc(-c2ccoc2C)n1CCc1ccccc1` here?
A: The ratio readout change was “inactive”.

Q: Which ratio readout change does the source give for `Clc1ccc(COn2c(-c3ccc(Cl)cc3Cl)nc3ncccc32)cc1` here?
A: Its ratio readout change is “inactive”.

Q: Which ratio readout change does the source give for `Cc1nc2ccccc2c(=O)n1CCCn1ccnc1` here?
A: Its ratio readout change is “inactive”.

Q: Which ratio readout change does the source give for `Cc1nc2c(-c3ccccc3)c(C)[nH]n2c(=O)c1Cl` here?
A: The ratio readout change was “inactive”.

Q: With `C=CCNc1nnc(C)c2ccccc12` as the compound, how does the ratio readout change read?
A: The ratio readout change was -50.7 (active).

Q: For `CCN1CCN(c2ccc([N+](=O)[O-])cc2C(=O)c2ccc(Cl)cc2)CC1`, which ratio readout change is on record?
A: Its ratio readout change is “inactive”.

Q: With `Cc1ccc(-n2c(SCC(=O)N3c4ccccc4Sc4ccccc43)nnc2-c2ccncc2)cc1` as the compound, how does the ratio readout change read?
A: Its ratio readout change is “inactive”.

Q: Which ratio readout change does the source give for `Cn1c(=O)[nH]c(=O)c2c1nc(N1CCN(CCO)CC1)n2CCSc1nc2ccccc2s1` here?
A: The ratio readout change was -48.2 (active).

Q: With `CCN(CC)CCCNC(=O)c1cn(C)c2ccc(S(=O)(=O)N(C)C3CCCCC3)cc2c1=O` as the compound, how does the ratio readout change read?
A: Its ratio readout change is -36.4 (active).

Q: With `C[C@H]1CCC(=O)N([C@H](CSc2ccccc2)Cc2ccccc2)CC1` as the compound, how does the ratio readout change read?
A: Its ratio readout change is “inactive”.

Q: For `CCOC(=O)c1cn(CC)c2cc(F)c(F)cc2c1=O`, which ratio readout change is on record?
A: Its ratio readout change is -63.5 (active).

Q: With `O=C(c1ccc(F)c(S(=O)(=O)N2CCOCC2)c1)N(CCc1ccccc1)Cc1ccccc1` as the compound, how does the ratio readout change read?
A: The ratio readout change was “inactive”.

Q: Which ratio readout change does the source give for `Cc1c(C)c2c(OCC(=O)N[C@@H](C(=O)O)c3ccccc3)cc3c(c2oc1=O)CCC(C)(C)O3` here?
A: The ratio readout change was “inactive”.

Q: For `Cc1cccn2c(=O)c3cc(C#N)c(=O)n(CCCN4CCOCC4)c3nc12`, which ratio readout change is on record?
A: Its ratio readout change is -48.2 (active).

Q: With `Cc1ccccc1C(=O)NCC(c1ccco1)N1CCc2ccccc21` (stereo unspecified) as the compound, how does the ratio readout change read?
A: Its ratio readout change is “inactive”.

Q: With `CCCCCCCCCCOC(=O)Cn1c(COc2ccc(C)cc2)[n+](C)c2ccccc21` as the compound, how does the ratio readout change read?
A: The ratio readout change was -48.3 (active).

Q: For `O=C(C1=C(O)C(=O)N(Cc2ccccc2)C1c1ccco1)c1ccco1` (stereo unspecified), which ratio readout change is on record?
A: Its ratio readout change is “inactive”.

Q: With `O=Cc1ccc(OCc2cn3ccccc3n2)cc1` as the compound, how does the ratio readout change read?
A: The ratio readout change was -38.8 (active).

Q: For `COc1cc2c(cc1OC)C(Nc1ccc(S(N)(=O)=O)cc1)=NC(C)(C)C2`, which ratio readout change is on record?
A: The ratio readout change was -78.3 (active).

Q: With `Cc1ccc(-n2c(C)cc(/C=N\NC(=O)CC(=O)NC(C)C)c2C)cc1` as the compound, how does the ratio readout change read?
A: The ratio readout change was “inactive”.

Q: Which ratio readout change does the source give for `CC(C)(C)Nc1nc(-c2ccccn2)nc2ccccc12` here?
A: Its ratio readout change is -76.9 (active).

Q: Which ratio readout change does the source give for `COc1ccc([N+](=O)[O-])cc1N(CC(O)CN(CC(C)C)CC(C)C)S(=O)(=O)c1ccc(C)cc1` (stereo unspecified) here?
A: Its ratio readout change is “inactive”.

Q: For `Cn1c(=O)n(Cc2ccco2)c(=N)c2c3c(sc21)CCCC3`, which ratio readout change is on record?
A: The ratio readout change was -31.5 (active).

Q: For `CCn1c(/C=C/Nc2ccccc2)[n+](CC)c2ccc(C(=O)OCC(F)(F)F)cc21`, which ratio readout change is on record?
A: Its ratio readout change is -82.7 (active).

Q: Which ratio readout change does the source give for `Cc1ccc2c(c1)N(CC(=O)N(Cc1ccccn1)Cc1ccco1)C(=O)C(C(C)C)O2` (stereo unspecified) here?
A: The ratio readout change was “inactive”.

Q: Which ratio readout change does the source give for `CN1CCN(c2cc3c(cc2F)c(=O)c(C(=O)O)cn3CCF)CC1` here?
A: The ratio readout change was -29.7 (active).
